# Data published in PubChem BioAssay (NCATS).
# Results filed as inconclusive are left out. Where a call stands in place of a potency, no number is given. Calls of active or inactive are those of the source. Unless noted, calls come from the whole dose curve; as a rule, active = well fitted curve in the direction sought with a large enough effect; inconclusive = small, poorly fitted or top-dose-only effect, or another doubt; inactive = no such curve, though single readings can be large; an effect the other way counts as inactive or inconclusive.
# Experiments:
# [1] = target: Methanococcus maripaludis chaperonin (MmCpn) (UniProt Q6LX38); test: High-Throughput Screening for Modulators of Cytosolic Chaperonin Activity: MmCpn Primary Screen (AID 488978); conditions: Purified MmCpn ATPase activity, ADP HTRF detection, 10 min; series mostly up to 76.9 µM;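 note: 50 nM MmCpn enzyme hydrolysing 30 µM ATP at 37 °C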
# Chain of Methanococcus maripaludis chaperonin (MmCpn) (Q6LX38 1-543): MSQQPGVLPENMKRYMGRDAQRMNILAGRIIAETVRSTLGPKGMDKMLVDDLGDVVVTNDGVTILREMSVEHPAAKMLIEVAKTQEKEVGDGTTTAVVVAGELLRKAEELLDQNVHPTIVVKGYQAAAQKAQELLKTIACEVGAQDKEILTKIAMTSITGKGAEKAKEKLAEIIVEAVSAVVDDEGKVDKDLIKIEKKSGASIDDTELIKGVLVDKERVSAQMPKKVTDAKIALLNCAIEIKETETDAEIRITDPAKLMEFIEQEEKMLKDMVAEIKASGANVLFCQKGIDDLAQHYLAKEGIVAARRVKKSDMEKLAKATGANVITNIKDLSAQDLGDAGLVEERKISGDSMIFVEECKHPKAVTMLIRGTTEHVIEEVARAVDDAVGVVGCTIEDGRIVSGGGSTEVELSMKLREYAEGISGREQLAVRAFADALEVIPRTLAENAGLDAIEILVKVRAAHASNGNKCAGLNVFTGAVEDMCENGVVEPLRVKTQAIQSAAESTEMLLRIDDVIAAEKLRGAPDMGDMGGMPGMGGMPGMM
# In short: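 ATPase activity of 50 nM MmCpn was assayed with 30 uM ATP, 10 minutes at 37C, after a 5 min compound preincubation at room temperature. ADP production was read as HTRF emission at 590 and 665 nm.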
# [2] = target: Transient receptor potential cation channel subfamily V member 1 (Homo sapiens) (UniProt Q8NER1); test: HTS Assay for Compounds that Act as Enhancers of the Vanilloid Receptor 1 (AID 488979); conditions: TRPV1-expressing cells, enhancer of channel activity, stimulated with capsaicin at EC20; series mostly up to 41.7 µM
# Chain of Transient receptor potential cation channel subfamily V member 1 (Homo sapiens) (Q8NER1 whole entry, looked up): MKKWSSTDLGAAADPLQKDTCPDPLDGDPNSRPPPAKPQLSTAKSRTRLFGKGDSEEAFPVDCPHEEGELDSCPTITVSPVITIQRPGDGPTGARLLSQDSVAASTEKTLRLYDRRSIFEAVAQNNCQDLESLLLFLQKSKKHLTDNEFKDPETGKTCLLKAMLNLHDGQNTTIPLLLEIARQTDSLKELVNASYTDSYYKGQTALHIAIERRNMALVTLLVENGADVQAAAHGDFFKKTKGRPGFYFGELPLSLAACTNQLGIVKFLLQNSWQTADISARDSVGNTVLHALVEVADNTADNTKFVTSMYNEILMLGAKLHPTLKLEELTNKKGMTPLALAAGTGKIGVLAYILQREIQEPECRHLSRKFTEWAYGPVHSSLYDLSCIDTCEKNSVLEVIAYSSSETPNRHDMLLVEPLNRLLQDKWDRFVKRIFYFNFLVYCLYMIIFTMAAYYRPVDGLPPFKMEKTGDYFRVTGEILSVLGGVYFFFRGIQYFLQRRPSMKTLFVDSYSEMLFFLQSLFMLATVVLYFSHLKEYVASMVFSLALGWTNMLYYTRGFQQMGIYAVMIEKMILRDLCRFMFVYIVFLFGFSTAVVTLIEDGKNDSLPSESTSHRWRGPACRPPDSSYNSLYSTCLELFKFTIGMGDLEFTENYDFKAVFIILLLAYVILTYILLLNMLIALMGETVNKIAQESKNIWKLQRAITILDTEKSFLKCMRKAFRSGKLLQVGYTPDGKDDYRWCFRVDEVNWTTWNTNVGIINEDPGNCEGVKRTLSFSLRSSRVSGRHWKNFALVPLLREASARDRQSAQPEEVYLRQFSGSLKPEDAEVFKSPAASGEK
# In short: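 TRPV1-expressing cells loaded with Fluo-8 calcium dye; compounds added and calcium influx read kinetically for 3 min (agonist phase), then capsaicin at EC20 added and read 2 min more for enhancement. Fluorescence ex 480/em 520 nm.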
# [3] = target: Thyrotropin receptor (Homo sapiens) (UniProt P16473); test: qHTS Assay for Antagonists of the Thyroid Stimulating Hormone Receptor (AID 488980); conditions: TSHR-expressing cells, cAMP antagonist read-out; series mostly up to 57.5 µM
# Chain of Thyrotropin receptor (Homo sapiens) (P16473 whole entry, looked up): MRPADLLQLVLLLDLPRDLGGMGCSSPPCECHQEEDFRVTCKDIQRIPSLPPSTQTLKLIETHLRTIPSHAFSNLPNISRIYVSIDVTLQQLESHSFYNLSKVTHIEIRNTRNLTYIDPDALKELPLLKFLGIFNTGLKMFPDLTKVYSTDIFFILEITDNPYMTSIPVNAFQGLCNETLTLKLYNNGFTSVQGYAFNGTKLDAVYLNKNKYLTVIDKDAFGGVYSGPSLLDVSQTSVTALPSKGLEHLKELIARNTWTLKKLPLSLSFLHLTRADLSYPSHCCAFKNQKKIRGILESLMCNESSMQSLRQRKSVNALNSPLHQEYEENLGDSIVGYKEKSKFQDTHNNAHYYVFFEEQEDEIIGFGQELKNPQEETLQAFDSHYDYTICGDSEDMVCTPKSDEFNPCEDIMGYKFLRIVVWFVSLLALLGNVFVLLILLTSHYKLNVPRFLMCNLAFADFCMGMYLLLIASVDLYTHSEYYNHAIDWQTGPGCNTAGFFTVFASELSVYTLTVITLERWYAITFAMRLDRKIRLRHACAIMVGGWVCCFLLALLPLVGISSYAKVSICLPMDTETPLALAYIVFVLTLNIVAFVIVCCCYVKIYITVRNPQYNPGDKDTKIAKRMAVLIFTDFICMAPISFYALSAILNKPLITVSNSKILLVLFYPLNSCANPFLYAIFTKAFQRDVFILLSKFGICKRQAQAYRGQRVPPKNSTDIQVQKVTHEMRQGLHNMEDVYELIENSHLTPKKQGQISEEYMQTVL
# In short: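 Inhibition of cAMP raised by EC80 TSH (4 nM final) was read by HTRF, with lysate cAMP competing against cAMP-d2 for cryptate antibody after 30 min at room temperature. The cells were transfected HEK293 held in phosphodiesterase inhibitor RO 20-1724 at 70 uM.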
# [4] = target: D(1A) dopamine receptor (Homo sapiens) (UniProt P21728); test: HTS Assay for Allosteric Agonists of the Human D1 Dopamine Receptor: Primary Screen for Agonists (AID 488981); conditions: Inducible HEK293 T-REx D1 cells, calcium-flux fluorescence, 180 s kinetic; series mostly up to 41.8 µM
# Chain of D(1A) dopamine receptor (Homo sapiens) (P21728 whole entry, looked up): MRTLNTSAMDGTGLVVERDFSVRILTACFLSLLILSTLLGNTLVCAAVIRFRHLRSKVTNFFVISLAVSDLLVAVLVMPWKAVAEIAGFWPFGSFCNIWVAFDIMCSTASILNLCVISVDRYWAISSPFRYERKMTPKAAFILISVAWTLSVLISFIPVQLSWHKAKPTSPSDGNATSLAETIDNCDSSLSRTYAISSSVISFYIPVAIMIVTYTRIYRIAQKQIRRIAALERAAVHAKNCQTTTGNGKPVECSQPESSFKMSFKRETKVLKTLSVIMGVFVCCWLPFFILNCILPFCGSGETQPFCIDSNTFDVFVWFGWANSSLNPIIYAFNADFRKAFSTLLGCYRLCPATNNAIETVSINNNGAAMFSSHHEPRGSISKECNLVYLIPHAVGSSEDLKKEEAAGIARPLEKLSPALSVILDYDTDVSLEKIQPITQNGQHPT
# In short: (§1)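 Tetracycline-induced HEK293 T-REx cells force-coupled to calcium signalling were incubated overnight at 30 C and dye-loaded at room temperature. Calcium flux over 180 s after compound addition flagged agonists; a further 180 s read after EC20 dopamine flagged potentiators.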
# [5] = target: D(1A) dopamine receptor (Homo sapiens) (UniProt P21728); test: HTS Assay for Allosteric Agonists of the Human D1 Dopamine Receptor: Primary Screen for Potentiators (AID 488982); conditions: HEK293 T-REx D1 inducible cells, calcium flux, kinetic fluorescence; series mostly up to 8.37 µM; note: potency is the fitted concentration of half-maximal effect
# In short: as §1
# [6] = target: D(1A) dopamine receptor (Homo sapiens) (UniProt P21728); test: HTS Assay for Allosteric Agonists of the Human D1 Dopamine Receptor: Primary Screen for Antagonists (AID 488983); conditions: D1 receptor cell assay, antagonist mode, qHTS titration; series mostly up to 41.8 µM;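 note: calcium flux response to an EC80 dopamine challenge measured with no-wash dye; nearly all actives have a fitted effect of over 65% in size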
# In short: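 Tetracycline-induced HEK293 T-REx cells expressing force-coupled D1 were plated overnight at 30 C, dye-loaded for calcium, and read kinetically. Compounds were pinned in, then an EC80 dopamine challenge followed after 180 s to reveal antagonism.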
# [7] = Validation screen for small molecules that induce genotoxicity in human embryonic kidney (HEK293T) cells expressing luciferase-tagged ELG1 (AID 493106); conditions: luminescence; series mostly up to 46.1 µM; note: potency is the fitted concentration of half-maximal effect
# In short: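 HEK293T cells expressing luciferase-tagged ELG1 were exposed to compound or DMSO vehicle for 16 hr at 37 °C, 5% CO2. Genotoxic stress raises ELG1 levels, so increased luciferase signal after ONE-Glo addition and 30 min at room temperature marks hits.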
# [8] = target: ATPase family AAA domain-containing protein 5 (Homo sapiens) (UniProt Q96QE3); test: Validation screen for small molecules that inhibit ELG1-dependent DNA repair in human embryonic kidney (HEK293T) cells expressing luciferase-tagged ELG1 (AID 493107); conditions: HEK293T ELG1-luciferase level, luminescence, 5-fluorouridine co-treatment, 16 h; series mostly up to 46.1 µM;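 note: cells co-treated with the DNA-damaging agent 5-fluorouridine alongside compound; inhibitors lower the ELG1-luciferase luminescence signal; nearly all actives have a fitted effect of over 70% in size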
# Chain of ATPase family AAA domain-containing protein 5 (Homo sapiens) (Q96QE3 whole entry, looked up, the tested form may be a part): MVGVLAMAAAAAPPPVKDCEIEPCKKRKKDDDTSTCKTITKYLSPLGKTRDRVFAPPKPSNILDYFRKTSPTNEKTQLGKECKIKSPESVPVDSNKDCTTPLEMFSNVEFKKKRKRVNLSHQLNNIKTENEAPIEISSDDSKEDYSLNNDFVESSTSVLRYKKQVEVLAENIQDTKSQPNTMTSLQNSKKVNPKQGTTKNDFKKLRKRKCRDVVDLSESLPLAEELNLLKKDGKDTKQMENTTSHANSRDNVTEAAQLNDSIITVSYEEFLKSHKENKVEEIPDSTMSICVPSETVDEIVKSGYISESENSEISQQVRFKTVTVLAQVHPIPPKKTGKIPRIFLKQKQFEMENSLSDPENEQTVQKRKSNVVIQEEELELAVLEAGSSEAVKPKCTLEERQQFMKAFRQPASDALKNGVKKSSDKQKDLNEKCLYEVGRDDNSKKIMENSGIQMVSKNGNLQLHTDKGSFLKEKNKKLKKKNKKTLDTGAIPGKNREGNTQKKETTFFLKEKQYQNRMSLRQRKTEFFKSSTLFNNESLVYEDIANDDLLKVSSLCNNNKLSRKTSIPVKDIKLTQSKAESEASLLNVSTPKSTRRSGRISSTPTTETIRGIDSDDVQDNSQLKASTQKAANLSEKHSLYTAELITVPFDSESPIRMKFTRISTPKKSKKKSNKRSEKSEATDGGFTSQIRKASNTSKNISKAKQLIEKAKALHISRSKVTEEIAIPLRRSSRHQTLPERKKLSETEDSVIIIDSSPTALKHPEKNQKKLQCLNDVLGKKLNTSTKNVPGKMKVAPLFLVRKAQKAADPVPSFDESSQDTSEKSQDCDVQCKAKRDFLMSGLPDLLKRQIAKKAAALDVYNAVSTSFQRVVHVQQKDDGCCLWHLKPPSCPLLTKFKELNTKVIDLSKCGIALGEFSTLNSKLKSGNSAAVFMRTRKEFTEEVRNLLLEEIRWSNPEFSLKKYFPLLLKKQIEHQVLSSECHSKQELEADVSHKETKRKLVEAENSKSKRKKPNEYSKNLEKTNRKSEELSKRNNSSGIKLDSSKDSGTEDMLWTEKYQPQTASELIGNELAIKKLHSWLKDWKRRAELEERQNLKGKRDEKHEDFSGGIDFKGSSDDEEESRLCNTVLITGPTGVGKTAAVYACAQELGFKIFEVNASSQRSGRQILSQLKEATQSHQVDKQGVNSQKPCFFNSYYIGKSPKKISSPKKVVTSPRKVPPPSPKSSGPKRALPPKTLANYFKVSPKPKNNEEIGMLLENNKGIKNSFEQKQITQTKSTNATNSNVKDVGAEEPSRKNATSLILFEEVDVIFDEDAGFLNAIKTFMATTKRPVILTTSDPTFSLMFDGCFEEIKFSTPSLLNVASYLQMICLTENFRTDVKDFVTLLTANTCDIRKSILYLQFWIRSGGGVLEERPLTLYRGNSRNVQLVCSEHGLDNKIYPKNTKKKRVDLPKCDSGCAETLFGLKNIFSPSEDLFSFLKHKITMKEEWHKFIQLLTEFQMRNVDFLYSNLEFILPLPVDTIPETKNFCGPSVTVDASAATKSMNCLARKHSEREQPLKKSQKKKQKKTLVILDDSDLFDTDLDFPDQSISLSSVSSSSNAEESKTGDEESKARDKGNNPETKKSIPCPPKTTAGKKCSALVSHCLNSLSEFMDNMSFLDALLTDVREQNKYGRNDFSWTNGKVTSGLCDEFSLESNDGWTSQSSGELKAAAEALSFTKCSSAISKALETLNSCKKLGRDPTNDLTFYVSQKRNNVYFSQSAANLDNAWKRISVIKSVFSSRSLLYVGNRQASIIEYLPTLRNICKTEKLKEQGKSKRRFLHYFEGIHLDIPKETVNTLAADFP
# In short: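 HEK293T cells expressing luciferase-tagged ELG1 were co-treated with 5-fluorouridine and compound or DMSO for 16 hr at 37 °C, 5% CO2. Luciferase activity was then read with ONE-Glo after 30 min at room temperature; suppressed signal indicates blocked ELG1 function.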
# [9] = Nrf2 qHTS screen for inhibitors: Validation (AID 493153; active = well fitted inhibition curve with a large enough effect in the main read-out, with a control signal flat, not every such curve was filed as active); conditions: A549 ARE-Fluc reporter, 18-24 h; Potency: luciferase luminescence; viability change: measured here: cytotoxicity max response; luciferase luminescence, at 46.1 µM (top of the series)
# In short: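 A549 cells carrying an ARE-driven firefly luciferase reporter, in 5% FBS OPTI-MEM, were treated with compounds in concentration-response for 18-24 h at 37°C. Viability was read by CellTiter-Fluor fluorescence, then Nrf2 activity by luciferase luminescence.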
# [10] = target: ATP-dependent 6-phosphofructokinase (Trypanosoma brucei brucei) (UniProt O15648); test: qHTS Assay to Find Inhibitors of T. brucei phosphofructokinase: hit validation (AID 492961);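 note: luminescence reports ADP formed as PFK phosphorylates fructose-6-phosphate with ATP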; conditions: T. brucei PFK, ADP-Glo luminescence; series mostly up to 51.4 µM
# Chain of ATP-dependent 6-phosphofructokinase (Trypanosoma brucei brucei) (O15648 whole entry, looked up): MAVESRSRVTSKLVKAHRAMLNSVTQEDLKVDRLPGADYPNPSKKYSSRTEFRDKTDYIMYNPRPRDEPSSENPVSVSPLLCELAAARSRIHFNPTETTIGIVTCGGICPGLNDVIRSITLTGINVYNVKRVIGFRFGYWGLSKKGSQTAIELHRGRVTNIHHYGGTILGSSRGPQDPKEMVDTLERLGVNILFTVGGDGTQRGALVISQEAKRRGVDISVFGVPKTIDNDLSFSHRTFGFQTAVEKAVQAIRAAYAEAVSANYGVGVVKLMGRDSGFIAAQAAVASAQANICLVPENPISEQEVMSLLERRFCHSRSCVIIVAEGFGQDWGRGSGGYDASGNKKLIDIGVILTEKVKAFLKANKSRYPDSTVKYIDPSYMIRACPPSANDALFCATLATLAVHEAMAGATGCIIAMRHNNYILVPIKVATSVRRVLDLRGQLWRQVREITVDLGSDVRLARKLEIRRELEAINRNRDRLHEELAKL
# In short: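 Percent activity derived from corrected luminescence, normalized between 0x and 1x enzyme controls, then fitted to concentration-response curves. Conditions: 1.25 nM PFK, 0.1 mM ATP, 0.5 mM F6P, 45 min RT.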
smiles,measurement,setting,value
OC(CN1CCN(c2cccc(Cl)c2)CC1)C(c1ccccc1)c1ccccc1 (centres undefined),outcome,[1],inactive
same,outcome,[2],inactive
same,outcome,[3],inactive
same,outcome,[4],inactive
same,Potency,[5],inactive
same,Potency,[6],inactive
same,Potency,[7],inactive
same,outcome,[8],inactive
same,Potency,[9],inactive
same,viability change,[9],1.98%
COc1cc2c(cc1OC)C1CC(=O)C(CC(C)C)CN1CC2 (centres undefined),outcome,[1],inactive
same,outcome,[4],inactive
same,Potency,[5],inactive
same,Potency,[6],inactive
same,outcome,[10],inactive
same,Potency,[9],inactive
same,viability change,[9],-5.87%
Nc1nc(OCc2ccccc2)c2[nH]cnc2n1,outcome,[1],inactive
same,outcome,[2],inactive
same,outcome,[3],inactive
same,outcome,[4],inactive
same,Potency,[5],inactive
same,Potency,[6],inactive
same,outcome,[8],inactive
same,Potency,[9],inactive
same,viability change,[9],10.1%
CC(=O)O[C@H]1C(=O)[C@@]2(C)C([C@H](OC(=O)c3ccccc3)[C@]3(O)C[C@H](OC(=O)[C@H](O)[C@@H](NC(=O)c4ccccc4)c4ccccc4)C(C)=C1C3(C)C)[C@]1(OC(C)=O)CO[C@@H]1C[C@@H]2O (some centres undefined),outcome,[1],inactive
same,outcome,[2],inactive
same,outcome,[3],inactive
same,outcome,[4],inactive
same,Potency,[5],inactive
same,Potency,[6],inactive
same,Potency,[7],inactive
CC1(C)NC(=O)N(c2ccc([N+](=O)[O-])c(C(F)(F)F)c2)C1=O,outcome,[1],inactive
same,outcome,[2],inactive
same,outcome,[3],inactive
same,outcome,[4],inactive
same,Potency,[5],inactive
same,Potency,[6],inactive
same,Potency,[7],inactive
same,outcome,[8],inactive
O=C1NC(=O)C(c2ccccc2[N+](=O)[O-])=C1Nc1ccc(O)c(Cl)c1,outcome,[1],inactive
same,outcome,[2],inactive
same,outcome,[3],inactive
same,outcome,[4],inactive
same,Potency,[5],5.17 µM (active)
same,Potency,[6],inactive
same,Potency,[7],inactive
same,Potency,[9],inactive
same,viability change,[9],5.73%
O=C(O)c1cccnc1Nc1cccc(C(F)(F)F)c1,outcome,[1],inactive
same,outcome,[2],inactive
same,outcome,[4],inactive
same,Potency,[5],inactive
same,Potency,[6],inactive
same,Potency,[7],inactive
same,outcome,[8],inactive
CNC[C@H](O)c1ccc(O)c(O)c1,outcome,[1],inactive
same,outcome,[2],inactive
same,outcome,[3],inactive
same,Potency,[5],inactive
same,outcome,[10],inactive
same,Potency,[7],inactive
same,outcome,[8],inactive
same,Potency,[9],inactive
same,viability change,[9],3.45%
Nc1cccc2c1CN(C1CCC(=O)NC1=O)C2=O (centres undefined),outcome,[10],inactive
O=Nc1c(-c2c(O)[nH]c3cc(Br)ccc23)[nH]c2ccccc12,outcome,[2],inactive
same,outcome,[3],inactive
same,outcome,[4],inactive
same,Potency,[5],inactive
same,Potency,[7],0.92 µM (active)
CC[C@]1(O)C[C@H]2CN(CCc3c([nH]c4ccccc34)[C@@](C(=O)OC)(c3cc4c(cc3OC)N(C=O)[C@H]3[C@@](O)(C(=O)OC)[C@H](OC(C)=O)[C@]5(CC)C=CCN6CC[C@]43[C@@H]65)C2)C1,outcome,[10],inactive
Cc1nc2n(c(=O)c1CCN1CCC(c3noc4cc(F)ccc34)CC1)CCCC2,outcome,[2],inactive
same,outcome,[3],inactive
COc1cc(OC)c(C(=O)CCCN2CCCC2)c(OC)c1,outcome,[10],inactive
CCOC(=O)c1c(C)n(C)c2ccc(O)cc12,outcome,[10],inactive
CCOc1cc(CC(=O)N[C@@H](CC(C)C)c2ccccc2N2CCCCC2)ccc1C(=O)O,outcome,[10],inactive
CN(c1nccc(=O)[nH]1)C1CCN(c2nc3ccccc3n2Cc2ccc(F)cc2)CC1,outcome,[10],inactive
COC(=O)C1=C(C)NC(C)=C(C(=O)OCCCN2CCC(c3ccccc3)(c3ccccc3)CC2)C1c1cccc([N+](=O)[O-])c1 (centres undefined),outcome,[10],inactive
O=C(NCC1CCCCN1)c1cc(OCC(F)(F)F)ccc1OCC(F)(F)F (centres undefined),outcome,[2],inactive
same,outcome,[3],inactive
CCCCc1ccc2nc(NC(=O)OC)[nH]c2c1,outcome,[10],inactive
Cn1c(NCCN(CCO)CCCc2ccc([N+](=O)[O-])cc2)cc(=O)n(C)c1=O,outcome,[10],inactive
Cc1cc2cc3c(C)cc(=O)oc3c(C)c2o1,outcome,[10],inactive
CN(C)CCc1c[nH]c2ccc(Cn3cncn3)cc12,outcome,[10],inactive
O=C1CCc2ccc(OCCCCN3CCN(c4cccc(Cl)c4Cl)CC3)cc2N1,outcome,[10],inactive
Nc1cc(C(Cl)=C(Cl)Cl)c(S(N)(=O)=O)cc1S(N)(=O)=O,outcome,[10],inactive
C[C@H](Cn1cnc2c(N)ncnc21)OCP(=O)(O)O,outcome,[10],inactive
CCC[C@@H]1C[C@@H](C(=O)N[C@@H]([C@H]2O[C@H](SC)[C@H](O)[C@@H](O)[C@H]2O)[C@@H](C)O)N(C)C1,outcome,[10],inactive
COCCCOc1ccnc(CS(=O)c2nc3ccccc3[nH]2)c1C (centres undefined),outcome,[10],inactive
CCN(CCO)CCCC(C)Nc1ccnc2cc(Cl)ccc12 (centres undefined),outcome,[10],inactive
CNC[C@@H](O)[C@@H](O)[C@H](O)[C@H](O)CO,outcome,[10],inactive
O=P(O)(O)C(O)(Cn1ccnc1)P(=O)(O)O,outcome,[10],inactive
Nc1nc(N)c(N=O)c(OCC2CCCCC2)n1,outcome,[1],inactive
same,outcome,[4],inactive
same,Potency,[5],inactive
same,Potency,[6],inactive
same,outcome,[8],inactive
same,Potency,[9],inactive
same,viability change,[9],-2.98%
O=C(O)CCNC(=O)c1ccc(N=Nc2ccc(O)c(C(=O)O)c2)cc1,outcome,[10],inactive
Cc1cc2c(s1)Nc1ccccc1N=C2N1CCN(C)CC1,outcome,[10],inactive
CCOC(=O)C(C)Oc1cccc2c(=O)n(CC(=O)Nc3ccc4c(c3)OCCO4)ccc12 (centres undefined),outcome,[1],inactive
same,outcome,[4],inactive
same,Potency,[5],inactive
same,Potency,[6],inactive
same,outcome,[8],inactive
same,Potency,[9],inactive
same,viability change,[9],-3.9%
COc1ccc(C2(C#N)CCC(C(=O)O)CC2)cc1OC1CCCC1 (centres undefined),outcome,[10],inactive
Oc1ccc(OCc2ccccc2)cc1,outcome,[10],inactive
CCCc1cc(=O)[nH]c(=S)[nH]1,outcome,[10],inactive
Oc1ccc2ccccc2c1SSc1c(O)ccc2ccccc12,outcome,[1],inactive
same,outcome,[4],inactive
same,Potency,[6],inactive
same,Potency,[7],inactive
same,outcome,[8],inactive
same,Potency,[9],inactive
same,viability change,[9],7.1%
O=C(CS(=O)Cc1ccco1)NCC=CCOc1cc(CN2CCCCC2)ccn1 (centres undefined),outcome,[10],inactive
O=c1oc2cc(O)ccc2s1,outcome,[10],inactive
N=C(N)c1ccc2cc(OC(=O)c3ccc(N=C(N)N)cc3)ccc2c1,outcome,[10],inactive
CN1C(C(=O)Nc2ccccn2)=C(O)c2sccc2S1(=O)=O,outcome,[10],inactive
